Over roughly 16,000 sequences, “rpm ratio (pull-down/input)” has its median near 0.94; the highest 2% begin near 1.7. Many of the other results were omitted from the sample, so the highest values are more common in it than they were.

This assay has as its target T1, MBP-FoxP1dN (Mus musculus, UniProt P58462 326-579).
T1 sequence: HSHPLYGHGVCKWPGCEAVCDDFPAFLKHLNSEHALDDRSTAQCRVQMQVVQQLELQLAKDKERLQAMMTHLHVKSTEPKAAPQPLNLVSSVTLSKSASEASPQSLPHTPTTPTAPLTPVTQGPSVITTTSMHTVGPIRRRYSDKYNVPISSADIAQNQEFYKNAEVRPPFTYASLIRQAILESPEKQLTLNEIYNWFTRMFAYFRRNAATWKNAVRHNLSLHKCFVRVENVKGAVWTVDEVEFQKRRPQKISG
Briefly: PD-seq (MBP pull-down with sequencing); 20 mM Tris-HCl pH 7.5, 100 mM NaCl, 1.5 mM MgCl2, 0.4 uM protein, 0.1 uM dsDNA library, 30 min, room temperature, amylose pull-down; high values mean tight binding. Conditions: protein: recombinant; tags: His6-MBP; chain copies: 2; dsDNA, one strand shown. The gist of the method:
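Mouse FoxP3 or FoxP1 fragment lacking the N-terminus, His6-MBP-tagged and expressed in E. coli, was incubated at 0.4 µM with 0.1 µM Klenow-filled degenerate double-stranded DNA library for 30 min at room temperature in Tris pH 7.5 buffer with NaCl and MgCl2. Complexes captured on amylose resin were washed three times and their DNA sequenced on Illumina. Binding is reads-per-million enrichment of pull-down over input, replicates pooled.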
With “GATGATTGTTCTCCCAGCTGATGAATTGCCCAGTTCGAGTAAACAAATTTTCCTAATCTTTCTGTTCAAGCGCCATCTAC”, the binding signal was 0.931 RPM ratio (pull-down/input).

As for “GATGATTGTTCTCCCAGCTGATGAATTGAGGTAGTCGAGTAAACAAATTTTCCTAATCTTTCTGTTCAAGCGCCATCTAC”, the binding signal was 0.86 RPM ratio (pull-down/input).

Turning to “GATGATTGTTCTCCCAGCTGATGAATTATTATCATCGAGTAAACAAATTTTCCTAATCTTTCTGTTCAAGCGCCATCTAC”, the binding signal is 1.38 RPM ratio (pull-down/input).

Consider “GATGATTGTTCTCCCAGCTGATGAATTTATAATATCGAGTAAACAAATTTTCCTAATCTTTCTGTTCAAGCGCCATCTAC”, for which the binding signal is 1.31 RPM ratio (pull-down/input).

As for “GATGATTGTTCTCCCAGCTGATGAATTTCACCATTCGAGTAAACAAATTTTCCTAATCTTTCTGTTCAAGCGCCATCTAC”, the binding signal is 0.883 RPM ratio (pull-down/input).

For the sequence “GATGATTGTTCTCCCAGCTGATGAATTATTATTATCGAGTAAACAAATTTTCCTAATCTTTCTGTTCAAGCGCCATCTAC”, the binding signal was 2.52 RPM ratio (pull-down/input).

Regarding “GATGATTGTTCTCCCAGCTGATGAATTTCTATTGTCGAGTAAACAAATTTTCCTAATCTTTCTGTTCAAGCGCCATCTAC”, the binding signal was 1.91 RPM ratio (pull-down/input).

Consider “GATGATTGTTCTCCCAGCTGATGAATTAAATATTTCGAGTAAACAAATTTTCCTAATCTTTCTGTTCAAGCGCCATCTAC”, for which the binding signal is 1.14 RPM ratio (pull-down/input).

Consider “GATGATTGTTCTCCCAGCTGATGAATTCCTAATCTCGAGTAAACAAATTTTCCTAATCTTTCTGTTCAAGCGCCATCTAC”, for which the binding signal is 0.834 RPM ratio (pull-down/input).

With “GATGATTGTTCTCCCAGCTGATGAATTAATTGTATCGAGTAAACAAATTTTCCTAATCTTTCTGTTCAAGCGCCATCTAC”, the binding signal was 1.44 RPM ratio (pull-down/input).

Regarding “GATGATTGTTCTCCCAGCTGATGAATTCTGCCTGTCGAGTAAACAAATTTTCCTAATCTTTCTGTTCAAGCGCCATCTAC”, the binding signal was 0.791 RPM ratio (pull-down/input).

Consider “GATGATTGTTCTCCCAGCTGATGAATTCACGCTGTCGAGTAAACAAATTTTCCTAATCTTTCTGTTCAAGCGCCATCTAC”, for which the binding signal was 0.895 RPM ratio (pull-down/input).

Regarding “GATGATTGTTCTCCCAGCTGATGAATTTTGTCTGTCGAGTAAACAAATTTTCCTAATCTTTCTGTTCAAGCGCCATCTAC”, the binding signal was 1.02 RPM ratio (pull-down/input).

“GATGATTGTTCTCCCAGCTGATGAATTTCACCCATCGAGTAAACAAATTTTCCTAATCTTTCTGTTCAAGCGCCATCTAC”: the binding signal is 0.921 RPM ratio (pull-down/input).

On to “GATGATTGTTCTCCCAGCTGATGAATTTTTTGACTCGAGTAAACAAATTTTCCTAATCTTTCTGTTCAAGCGCCATCTAC”, for which the binding signal is 0.935 RPM ratio (pull-down/input).

As to “GATGATTGTTCTCCCAGCTGATGAATTTAGGAGATCGAGTAAACAAATTTTCCTAATCTTTCTGTTCAAGCGCCATCTAC”, the binding signal is 0.968 RPM ratio (pull-down/input).

“GATGATTGTTCTCCCAGCTGATGAATTGTGATCGTCGAGTAAACAAATTTTCCTAATCTTTCTGTTCAAGCGCCATCTAC”: the binding signal is 1.16 RPM ratio (pull-down/input).

As for “GATGATTGTTCTCCCAGCTGATGAATTAATATTTTCGAGTAAACAAATTTTCCTAATCTTTCTGTTCAAGCGCCATCTAC”, the binding signal was 1.78 RPM ratio (pull-down/input).

On to “GATGATTGTTCTCCCAGCTGATGAATTGACAATATCGAGTAAACAAATTTTCCTAATCTTTCTGTTCAAGCGCCATCTAC”, for which the binding signal was 1.86 RPM ratio (pull-down/input).

With “GATGATTGTTCTCCCAGCTGATGAATTGTATACATCGAGTAAACAAATTTTCCTAATCTTTCTGTTCAAGCGCCATCTAC”, the binding signal was 2.35 RPM ratio (pull-down/input).

For “GATGATTGTTCTCCCAGCTGATGAATTTGGTGTGTCGAGTAAACAAATTTTCCTAATCTTTCTGTTCAAGCGCCATCTAC”, the binding signal was 1 RPM ratio (pull-down/input).

Regarding “GATGATTGTTCTCCCAGCTGATGAATTAAACTCCTCGAGTAAACAAATTTTCCTAATCTTTCTGTTCAAGCGCCATCTAC”, the binding signal is 0.846 RPM ratio (pull-down/input).

Regarding “GATGATTGTTCTCCCAGCTGATGAATTGTCTTCTTCGAGTAAACAAATTTTCCTAATCTTTCTGTTCAAGCGCCATCTAC”, the binding signal is 1.05 RPM ratio (pull-down/input).

“GATGATTGTTCTCCCAGCTGATGAATTAGTGCGTTCGAGTAAACAAATTTTCCTAATCTTTCTGTTCAAGCGCCATCTAC”: the binding signal is 1.1 RPM ratio (pull-down/input).

As to “GATGATTGTTCTCCCAGCTGATGAATTGATTATTTCGAGTAAACAAATTTTCCTAATCTTTCTGTTCAAGCGCCATCTAC”, the binding signal was 1.39 RPM ratio (pull-down/input).

With “GATGATTGTTCTCCCAGCTGATGAATTTGTTGTGTCGAGTAAACAAATTTTCCTAATCTTTCTGTTCAAGCGCCATCTAC”, the binding signal is 2.48 RPM ratio (pull-down/input).

For the sequence “GATGATTGTTCTCCCAGCTGATGAATTGCGGCAGTCGAGTAAACAAATTTTCCTAATCTTTCTGTTCAAGCGCCATCTAC”, the binding signal is 0.919 RPM ratio (pull-down/input).

For “GATGATTGTTCTCCCAGCTGATGAATTACACGCGTCGAGTAAACAAATTTTCCTAATCTTTCTGTTCAAGCGCCATCTAC”, the binding signal is 1.18 RPM ratio (pull-down/input).

As to “GATGATTGTTCTCCCAGCTGATGAATTGATTATATCGAGTAAACAAATTTTCCTAATCTTTCTGTTCAAGCGCCATCTAC”, the binding signal was 1.26 RPM ratio (pull-down/input).

As to “GATGATTGTTCTCCCAGCTGATGAATTATCTAAATCGAGTAAACAAATTTTCCTAATCTTTCTGTTCAAGCGCCATCTAC”, the binding signal is 1.18 RPM ratio (pull-down/input).

Consider “GATGATTGTTCTCCCAGCTGATGAATTTCTTGGGTCGAGTAAACAAATTTTCCTAATCTTTCTGTTCAAGCGCCATCTAC”, for which the binding signal is 0.716 RPM ratio (pull-down/input).

These data come from PMC12820563, “FoxP3 forms a head-to-head dimer in vivo and stabilizes its multimerization on adjacent microsatellites”.
